About 83,000 compounds went through this panel and 20% of them were active in at least one assay; those are over-represented in the sample as a whole.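 Each cell line was grown in a 96-well plate and treated with one concentration of compound for 48 hours. Values below 10 were considered active.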 Values without a mark were called inactive. The source made the active and inactive calls.
Tested on: A498 renal
Test: NCI-60 one-dose screen, 48 h (100 = growth as untreated, 0 = no growth, -100 = all killed)
Conditions: 10 µM

Row | Structure (SMILES) | growth
1 | CC(=O)Nc1ccc(-c2cn(-c3cccc(C(=O)Nc4cccc(OC(F)(F)F)c4)c3)nn2)cn1 | 178%
2 | CCOC(=O)C1=C(N)N(c2ccccc2)C2=C(C(=O)CC(C)(C)C2)C1c1ccccc1OC (stereo not given) | 98.7%
3 | O=c1[nH]c2ccccc2cc1CSc1ccc(Nc2nccc(-c3ccc(C(F)(F)F)cc3)n2)cc1 | -50.2% (active)
4 | COC(=O)C[C@](O)(CCCC(C)(C)O)C(=O)O[C@H]1C(OC)=C[C@@]23CCC(=O)N2CCc2cc4c(cc2[C@@H]13)OCO4 | 76.6%
5 | COc1ccc2[nH]c(O)c(N=NC(=O)c3cc(-c4ccc(C)cc4)nc4ccccc34)c2c1 | 126%
6 | COc1ccc(CN2[C@H](C(=O)NCc3ccc(C(=O)NO)cc3)Cc3c([nH]c4ccccc34)[C@H]2C2CC2)cc1 | 65%
7 | COc1ccc(C2N(c3ccc(Br)cc3)N=C(C(C)=O)N2[C@H]2[C@H](OC(C)=O)O[C@H](COC(C)=O)[C@@H](OC(C)=O)[C@@H]2OC(C)=O)cc1 (stereo not given in full) | 61.3%
8 | CN(CCF)c1ccc(/C=C/C(=O)c2ccc(N)cc2O)cc1 | 115%

Tested on: CCRF-CEM leukemia
Test: as above
Conditions: 10 µM

Row | Structure (SMILES) | growth
9 | Cc1ccc(/C=C/C(=O)c2ccc(NC(=O)CSc3nnc(-c4c[nH]c5ccccc45)n3-c3ccccc3)cc2)cc1 | 93.7%
10 | CCCn1c(O)c(N=Nc2nc(-c3cc4ccccc4oc3=O)cs2)c2cc(Br)ccc21 | 98.9%
11 | COc1ccc2[nH]c(=O)c(CSc3nccc(-c4ccc(Cl)cc4)n3)cc2c1 | 32.6%
12 | COc1cc(/C=C/C(=O)c2cc(OC)c(OC)c(OC)c2)ccc1Oc1nc(Nc2ccc(F)cc2)nc(N(C)C)n1 | 3.77% (active)
13 | c1ccc(C(=C(c2ccc(OCCN3CCCCC3)cc2)c2ccc(OCCN3CCCCC3)cc2)C2CCCC2)cc1 | -60.4% (active)
14 | Cc1ccc(/C=C(\C#N)n2nnc3c(F)cccc32)cc1 | 10.1%
15 | O=C1Nc2ccc(F)cc2/C1=C/c1cccc(OCc2ccccn2)c1 | 3.93% (active)
16 | Cc1ccc(-c2cc(C(=O)N=Nc3c(O)[nH]c4ccc(Br)cc34)c3ccccc3n2)cc1 | 26.8%
17 | Cc1cc(C)nc(NS(=O)(=O)c2ccc(N/C(N)=N/c3nccc(-c4ccccc4)n3)cc2)n1 | 67.7%
18 | COc1ccc(NC(=O)Nc2ccc(OCC(=O)N=Nc3c(O)[nH]c4ccc([N+](=O)[O-])cc34)cc2)cc1 | 93.7%
19 | COc1ccc(-c2nc(Nc3ccccc3S(N)(=O)=O)c3ccccc3n2)cc1 | 64.1%
20 | CCCCCc1ccc(S(=O)(=O)N(C(C)=O)c2cc(-c3csc(N(C)C(C)=O)n3)ccc2N2CCN(C)CC2)cc1 | -7.22% (active)
21 | NS(=O)(=O)c1ccc(N=Nc2c(O)n(CC(=O)Nc3ccccc3Br)c3ccccc23)cc1 | 57.2%
22 | CN(C)c1nc(NCCNS(=O)(=O)c2ccc(C(=O)/C=C/c3ccccc3)cc2)nc(Nc2ccc(F)cc2)n1 | 14.8%
23 | CC1=C2C(=C[C@@](C)(COCOCCCl)[C@@H]2O)C(=O)[C@](C)(O)C12CC2 | 3.19% (active)
24 | COC[C@@H](CC(C)C)N=C1NC(=O)/C(=C/c2ccc3ncoc3c2)N1 | 15.2%
25 | CC1=C2C(=C[C@@](C)(CO)[C@@H]2O)/C(=N\N)[C@](C)(O)C12CC2 | 18.8%
26 | CN1CCc2c(sc3ncnc(N/N=C/c4ccc5ccccc5c4)c23)C1 | 40.6%
27 | Cc1cccc(-c2nc(Nc3ccccc3C(=O)O)c3ccccc3n2)c1 | 17.8%

Row | Structure (SMILES) | growth
28 | COc1ccc2[nH]c(O)c(N=NC(=O)COc3ccc(NC(=O)Nc4ccc(Cl)cc4)cc3)c2c1 | 8.83% (active)
29 | CN1CCN(Cc2ccc(NC(=O)c3cncc(C#Cc4cnc5ccc(N[C@H]6CCOC6)nn45)c3)cc2C(F)(F)F)CC1 | -2.23% (active)
30 | N#Cc1c(Cl)nc(SCc2ccc(F)cc2)nc1-c1ccc(F)cc1 | 86.7%
31 | CONC[C@]1(C)C=C2C(=O)[C@](C)(O)C3(CC3)C(C)=C2[C@H]1O | 4.58% (active)
32 | CCCCOc1ccc(Nc2nc3ccccc3nc2Nc2ccc(OCCCC)cc2)cc1 | 69.1%
33 | C=C1CCC2C3(C)COC(c4cccc(F)c4)OC3CCC2(C)C1CC(O)C1=CCOC1=O (stereo not given) | 23.2%
34 | COc1ccc(/C=N/N=C(\C)c2ccc3c(c2)Nc2ccccc2S3)cc1O | 33.9%
35 | O=S(=O)(Nc1ncccn1)c1ccc(-n2c(-c3ccc(Br)cc3)nc(-c3ccccc3)c2-c2ccccc2)cc1 | 18.6%
36 | C[C@H]1[C@H](C)CC[C@]2(COC(=O)CCC(=O)NCC#CCN3CCNCC3)CC[C@]3(C)C(=CC[C@@H]4[C@@]5(C)CCCNC(C)(C)[C@@H]5CC[C@]43C)[C@H]12 | 12.5%
37 | CN1CCN(Cc2ccc(C(=O)Nc3cccc(Nc4ccc5c(O)cccc5n4)c3)cc2C(F)(F)F)CC1 | 5.12% (active)
38 | CC(=O)Nc1ccc(-c2cn(-c3cccc(C(=O)Nc4cccc(OC(F)(F)F)c4)c3)nn2)cn1 | 98.1%
39 | CCOC(=O)C1=C(N)N(c2ccccc2)C2=C(C(=O)CC(C)(C)C2)C1c1ccccc1OC (stereo not given) | 100%
40 | O=c1[nH]c2ccccc2cc1CSc1ccc(Nc2nccc(-c3ccc(C(F)(F)F)cc3)n2)cc1 | 75%
41 | COC(=O)C[C@](O)(CCCC(C)(C)O)C(=O)O[C@H]1C(OC)=C[C@@]23CCC(=O)N2CCc2cc4c(cc2[C@@H]13)OCO4 | 101%
42 | COc1ccc2[nH]c(O)c(N=NC(=O)c3cc(-c4ccc(C)cc4)nc4ccccc34)c2c1 | 52.1%
43 | COc1ccc(CN2[C@H](C(=O)NCc3ccc(C(=O)NO)cc3)Cc3c([nH]c4ccccc34)[C@H]2C2CC2)cc1 | 28.8%
44 | COc1ccc(C2N(c3ccc(Br)cc3)N=C(C(C)=O)N2[C@H]2[C@H](OC(C)=O)O[C@H](COC(C)=O)[C@@H](OC(C)=O)[C@@H]2OC(C)=O)cc1 (stereo not given in full) | 78.8%
45 | CN(CCF)c1ccc(/C=C/C(=O)c2ccc(N)cc2O)cc1 | 60.8%
